According to PubChem BioAssay AID623992 (NMMLSC, 2012):
Entries with a potency or affinity are not part of this list. Calls of active or inactive are those of the source.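 The calls were made as follows: active = compounds whose fitted half-maximal effective concentration for blocking dye efflux is below 100 µM; inactive = the rest.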

What follows are compounds tested against Benomyl/methotrexate resistance protein (Candida albicans) (UniProt P28873) (assay: Candida albicans Mdr1 pump blockade titration – singleplex, Cherry Pick2 set, dose response (AID 623992)). Settings: S. cerevisiae AD/CaMDR1, Nile Red efflux, flow cytometry; series mostly up to 100 µM; efflux inhibition response: at the top concentration.
Chain of Benomyl/methotrexate resistance protein (Candida albicans) (P28873 whole entry, looked up): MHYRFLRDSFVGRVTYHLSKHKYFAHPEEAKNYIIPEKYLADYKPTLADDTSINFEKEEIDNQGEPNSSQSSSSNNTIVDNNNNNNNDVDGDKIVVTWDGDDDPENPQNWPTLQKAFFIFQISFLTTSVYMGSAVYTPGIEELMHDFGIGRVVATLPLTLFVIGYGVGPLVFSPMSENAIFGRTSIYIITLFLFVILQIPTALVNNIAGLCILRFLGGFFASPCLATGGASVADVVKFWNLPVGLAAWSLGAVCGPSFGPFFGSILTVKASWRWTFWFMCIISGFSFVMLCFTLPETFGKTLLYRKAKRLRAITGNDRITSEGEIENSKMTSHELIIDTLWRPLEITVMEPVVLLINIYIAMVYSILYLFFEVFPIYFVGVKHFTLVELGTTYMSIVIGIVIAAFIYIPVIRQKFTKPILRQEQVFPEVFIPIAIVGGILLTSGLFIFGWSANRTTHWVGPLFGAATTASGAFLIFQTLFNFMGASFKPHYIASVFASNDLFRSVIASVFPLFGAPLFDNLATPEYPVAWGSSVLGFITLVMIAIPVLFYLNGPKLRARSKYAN

Efflux inhibition response, inactive:
O=C(c1ccoc1)N1CCC2(CC1)Oc1ccc(F)cc1C(=O)C21CC(c2ccccc2)=NO1 (stereo unspecified) 105%
O=C(C1CCCN(c2ncnc3c2nc2n3CCCCC2)C1)N1CCN(c2ccccc2)CC1 (stereo unspecified) -0.65%
Cc1ccc(C)c(N2CCN(C(=O)C3CCCN(c4ncnc5c4nc4n5CCCCC4)C3)CC2)c1 (stereo unspecified) -0.53%
COc1ccc(C(=O)OCCc2ccc(O)cc2)cc1 0.09%
NS(=O)(=O)c1ccc(N2N=C(c3ccccc3)CC2c2cccc(Br)c2)cc1 (stereo unspecified) -2.03%
Cc1cccc(C2CC(c3ccccc3)=NN2c2ccc(S(N)(=O)=O)cc2)c1 (stereo unspecified) -2.38%
COc1cc(OC)c2c(-c3ccccc3)cc(=O)oc2c1C(CCN1CCCC(C)C1)c1ccc(N(C)C)cc1 (stereo unspecified) -0.53%
O=C(C1CCCN(c2ncnc3c2nc2n3CCCCC2)C1)N1CCN(c2cccc(Cl)c2)CC1 (stereo unspecified) -0.25%
COc1ccc(N2CCN(C(=O)C3CCCN(c4ncnc5c4nc4n5CCCCC4)C3)CC2)cc1 (stereo unspecified) -1.48%
CCOc1cccc2sc(NC(=O)c3ccc(Br)s3)nc12 -0.82%
Cc1ccc(N2CCN(C(=O)C3CCCN(c4ncnc5c4nc4n5CCCCC4)C3)CC2)c(C)c1 (stereo unspecified) -0.58%
CC(C)C(=O)N1CCC2(CC1)Oc1ccc(F)cc1C(=O)C21CC(c2ccc(Cl)cc2)=NO1 (stereo unspecified) 133%
Cc1ccc2sc(N(CCCN(C)C)C(=O)c3ccc(Br)s3)nc2c1C -2.13%
COc1ccccc1C(=O)OCCc1ccccc1 -0.58%
COc1ccc(C(=O)NC2CC(C)(C)Cc3c2cnn3-c2ccccc2)c(OC)c1 (stereo unspecified) -0.62%
CCCCCCCCCC[N+](C)(C)CC/C=C1/c2ccccc2Sc2ccc(Cl)cc21 405%
